Results as given in PubChem BioAssay (Tox21).
Values joined by “and” are separate entries in the source; they are usually repeats but may differ in a detail not shown here. Equal values may be shown once. Results filed as inconclusive are left out. A call without a number means that no potency is given here. A structure can be active in one record and inactive in another. Active and inactive are the calls of the source. Unless noted, calls follow the shape of the dose curve; as a rule, active = well fitted curve in the direction sought with a large enough effect in the repeat runs; inconclusive = weak or mixed curves; inactive = no such curve, though single readings can be large; an effect the other way counts as inactive or inconclusive.

Tests used:
[1] = qHTS assay to identify small molecule agonists of the constitutive androstane receptor (CAR) signaling pathway - cell viability counter screen (AID 1224836); also: nearly all actives have a fitted effect of over 45% in size
In short: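 Using CellTiter-Fluor, viability of HepG2 cells harbouring hCAR and CYP2B6-2.2kb was measured following 23 h incubation with a 15-concentration compound series plus PK11195 (0.75 uM final).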

[2] = qHTS assay to identify small molecule antagonists of the constitutive androstane receptor (CAR) signaling pathway - cell viability counter screen (AID 1224837); also: nearly all actives have a fitted effect of over 45% in size
In short: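 Read-out: CellTiter-Fluor fluorescence after 23 hr at 37 C/5% CO2. Cells: HepG2 double-stable for hCAR and CYP2B6-2.2kb. Compounds tested at 15 concentrations in the presence of CITCO, final concentration 50 nM.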

[3] = qHTS assay to identify small molecule agonists of H2AX (AID 1224845; active = well fitted activation curve with a large enough effect in the signal ratio in the repeat runs, not every such curve was filed as active; the % refers to the signal ratio)
In short: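 Phospho-H2AX Ser139 measured by HTRF (ex 320 nm; em 665 and 620 nm) after 24 hr antibody incubation. Compounds, 15 concentrations, 0.76% DMSO, were applied to CHO-K1 cells for 3hr at 37C before lysis.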

[4] = qHTS assay to identify small molecule agonists of the hypoxia (HIF-1) signaling pathway - cell viability counter screen (AID 1224844; calls by dose curve; also: nearly all actives have a fitted effect of over 50% in size)
In short: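 CellTiter-Glo luminescence read-out, 30 min RT, taken in the same wells as the beta-lactamase HRE reporter assay; HRE-bla ME-180 cells, 0.5% dialyzed FBS, 17 hr compound treatment at 37C, 5% CO2.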

[5] = target: Thyrotropin receptor (Homo sapiens) (UniProt P16473); assay: qHTS assay to identify small molecule agonists of the thyroid stimulating hormone receptor (TSHR) signaling pathway (AID 1224843; calls by dose curve; also: nearly all actives have a fitted effect of over 45% in size)
In short: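 A cell-based cAMP HTRF format was run in TSHR-transfected HEK293 cells, 800 per well. Treatment: 30 min, room temperature. Detection: 1 h with labelled cAMP and anti-cAMP cryptate. Concentration-response over 15 points, three replicates.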

[6] = qHTS assay to identify small molecule agonists of the estrogen related receptor signaling pathway with the pleiotropic PPARgamma coactivator (PGC) from Tox21 10K library (AID 1224842); also: nearly all actives have a fitted effect of over 15% in size
In short: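 Luminescence from One-Glo (30 min, room temperature) measured after PGC/ERR cells had 18 h at 37 C with pinned compound (23 nL in DMSO). Cells had been seeded at 2,000 per well and pre-incubated 6 h.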

[7] = qHTS assay to identify small molecule antagonists of the estrogen related receptor signaling pathway with the pleiotropic PPARgamma coactivator (PGC) from Tox21 10K library (AID 1224841; call rule not given here; also: actives are mostly falling curves and most rising ones were filed inactive; nearly all actives have a fitted effect of over 50% in size)
In short: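 Luminescence read-out (One-Glo luciferase reagent, 30 min at room temperature) from PGC/ERR cells exposed to DMSO-dissolved test compounds for 18 h at 37 C; cells, 2,000 per well, had been preincubated 6 h before compound transfer.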

[8] = qHTS assay to identify small molecule antagonists of the estrogen related receptor signaling pathway with the pleiotropic PPARgamma coactivator (PGC) from Tox21 10K library - cell viability counter screen (AID 1224840; active = well fitted cell-killing curve with a large enough effect in the repeat runs, not every such curve was filed as active; also: nearly all actives have a fitted effect of over 40% in size)
In short: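 Fluorescence read-out of CellTiter-Fluor viability reagent, added after cells had been exposed to compound in DMSO for 17.5 h at 37 C; 30 min development at 37 C/5% CO2. Cells: PGC/ERR line, 2,000/well.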

[9] = target: Nuclear receptor subfamily 1 group I member 3 (Homo sapiens) (UniProt Q14994); assay: qHTS assay to identify small molecule antagonists of the constitutive androstane receptor (CAR) signaling pathway (AID 1224838);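 also: HepG2 cells stably expressing hCAR with CYP2B6 luciferase reporter stimulated by CITCO; nearly all actives have a fitted effect of over 40% in size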
In short: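 Read-out: ONE-Glo luciferase luminescence after 30 min at room temperature. HepG2-CYP2B6-hCAR double-stable cells, compounds in 15-point titration plus 50 nM CITCO final, 24 h at 37 C/5% CO2.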

[10] = target: Nuclear receptor subfamily 1 group I member 3 (Homo sapiens) (UniProt Q14994); assay: qHTS assay to identify small molecule agonists of the constitutive androstane receptor (CAR) signaling pathway (AID 1224839); also: nearly all actives have a fitted effect of over 15% in size;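 as to activation: HepG2 cells stably carrying human CAR and a CYP2B6 luciferase reporter; series mostly up to about 92 µM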
In short: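 Double-stable HepG2 cells (hCAR, CYP2B6-2.2kb) seeded 4 h before compound addition. Exposure 24 h with 0.75 uM PK11195 final. Luciferase detected by ONE-Glo.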
Potency is read from the fitted curve at half-maximal effect.

Thyrotropin receptor (Homo sapiens), sequence (P16473 whole entry, looked up): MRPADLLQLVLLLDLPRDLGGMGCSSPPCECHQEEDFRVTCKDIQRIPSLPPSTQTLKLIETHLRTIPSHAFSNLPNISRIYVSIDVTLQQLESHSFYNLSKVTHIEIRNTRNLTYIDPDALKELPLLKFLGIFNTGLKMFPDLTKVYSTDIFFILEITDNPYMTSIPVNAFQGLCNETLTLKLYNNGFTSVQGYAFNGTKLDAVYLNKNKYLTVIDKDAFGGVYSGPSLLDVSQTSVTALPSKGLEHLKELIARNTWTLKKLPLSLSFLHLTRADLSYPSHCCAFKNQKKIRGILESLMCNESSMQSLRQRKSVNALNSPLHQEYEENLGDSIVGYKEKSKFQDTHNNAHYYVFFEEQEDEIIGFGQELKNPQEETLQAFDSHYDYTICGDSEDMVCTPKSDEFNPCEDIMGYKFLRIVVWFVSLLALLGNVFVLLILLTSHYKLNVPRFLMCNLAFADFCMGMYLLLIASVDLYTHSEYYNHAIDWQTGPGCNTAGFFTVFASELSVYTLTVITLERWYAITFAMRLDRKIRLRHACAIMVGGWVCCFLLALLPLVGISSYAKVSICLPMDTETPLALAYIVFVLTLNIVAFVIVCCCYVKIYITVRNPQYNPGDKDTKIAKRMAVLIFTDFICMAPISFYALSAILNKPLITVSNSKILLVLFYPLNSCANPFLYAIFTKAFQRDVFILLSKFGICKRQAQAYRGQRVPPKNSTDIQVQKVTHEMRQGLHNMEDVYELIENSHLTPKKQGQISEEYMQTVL
Nuclear receptor subfamily 1 group I member 3 (Homo sapiens), sequence (Q14994 whole entry, looked up): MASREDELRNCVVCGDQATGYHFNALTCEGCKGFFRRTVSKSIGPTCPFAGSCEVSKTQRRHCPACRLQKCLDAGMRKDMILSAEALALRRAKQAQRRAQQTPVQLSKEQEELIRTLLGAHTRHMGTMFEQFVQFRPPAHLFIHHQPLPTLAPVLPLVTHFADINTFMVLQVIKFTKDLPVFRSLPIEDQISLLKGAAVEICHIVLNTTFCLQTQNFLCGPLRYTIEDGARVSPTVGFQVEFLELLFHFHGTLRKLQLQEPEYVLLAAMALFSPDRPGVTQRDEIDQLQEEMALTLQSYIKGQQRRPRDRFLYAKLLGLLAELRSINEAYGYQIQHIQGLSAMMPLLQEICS

CC(=[OH+])/C=C(/C)[O-].CC(=[OH+])/C=C(\C)[O-].CC(=[OH+])/C=C(\C)[O-].[Fe]
Potency [1]: inactive | Potency [2]: inactive | Potency [3]: inactive

CCCCCCCCCCCCCCCC[n+]1ccccc1
Potency [1]: 25.5 µM (active) and 15.4 µM (active) and 13.5 µM (active) | Potency [2]: 32 µM (active) and 15.4 µM (active) and 19.1 µM (active) | Potency [4]: 57.5 µM (active) and inactive | Potency [3]: inactive

SCc1ccco1
Potency [1]: inactive | Potency [2]: inactive | Potency [5]: inactive | Potency [4]: inactive | Potency [3]: inactive

CC(C)C(=O)Cl
Potency [1]: inactive | Potency [2]: inactive | Potency [6]: inactive | Potency [5]: inactive | Potency [4]: inactive | Potency [3]: inactive

Clc1ccc(C(c2ccc(Cl)cc2)C(Cl)(Cl)Cl)cc1
Potency [1]: inactive | Potency [2]: inactive | Potency [7]: 17.4 µM (active) and inactive | Potency [6]: inactive | Potency [4]: 24.7 µM (active) | Potency [3]: 0.161 µM (active)

CC(C)(C)C(O)C(Oc1ccc(-c2ccccc2)cc1)n1cncn1 (stereo unspecified)
Potency [1]: inactive | Potency [8]: inactive | Potency [7]: 54.5 µM (active) | Potency [6]: inactive | Potency [4]: 54.9 µM (active)

S=C=Nc1cccc2ccccc12
Potency [1]: 67.9 µM (active) | Potency [8]: inactive | Potency [6]: inactive | Potency [4]: 48.5 µM (active)

CN(C)C(=S)S
Potency [1]: 19.7 µM (active) and 6.81 µM (active) and 27.3 µM (active) | Potency [2]: 27.9 µM (active) and 7.64 µM (active) and 27.3 µM (active) | Potency [8]: 2.15 µM (active) and 12.2 µM (active) | Potency [4]: 1.41 µM (active) and 4.86 µM (active) and 4.36 µM (active) | Potency [3]: 29 µM (active) and 4.47 µM (active)

CCCCN(CCCC)C(=S)[S-].CCCCN(CCCC)C(=S)[S-].[Zn+2]
Potency [1]: 21.7 µM (active) | Potency [2]: 21.7 µM (active) | Potency [8]: 13.7 µM (active) | Potency [4]: 15.5 µM (active) | Potency [3]: inactive

BrCC(Br)c1ccccc1 (stereo unspecified)
Potency [1]: inactive | Potency [2]: inactive | Potency [5]: inactive | Potency [4]: inactive | Potency [3]: inactive

Clc1ccc(CCC(Cn2ccnc2)Sc2c(Cl)cccc2Cl)cc1 (stereo unspecified)
Potency [1]: inactive | Potency [9]: inactive | Potency [10]: 29.8 µM (active) | Potency [4]: 23.9 µM (active)

[CH3][Hg][Cl]
Potency [1]: 24.3 µM (active) | Potency [10]: inactive | Potency [8]: 38.5 µM (active) | Potency [5]: inactive | Potency [4]: 10.9 µM (active)

CCOP(=S)(OCC)SCCS(=O)(=O)CC
Potency [1]: inactive | Potency [2]: inactive | Potency [6]: inactive | Potency [4]: inactive

CC(C)[C@H](C(=O)O[C@H](C#N)c1cccc(Oc2ccccc2)c1)c1ccc(Cl)cc1
Potency [1]: inactive | Potency [2]: inactive | Potency [8]: inactive | Potency [4]: inactive | Potency [3]: inactive

Nc1ccc(Cl)cc1C(=O)c1ccccc1
Potency [1]: inactive | Potency [8]: inactive | Potency [6]: 54.5 µM (active) | Potency [5]: inactive | Potency [4]: inactive | Potency [3]: inactive

COc1cccc(C(=O)CCN[C@@H](C)[C@H](O)c2ccccc2)c1
Potency [1]: inactive | Potency [10]: inactive | Potency [8]: inactive | Potency [7]: inactive | Potency [6]: inactive | Potency [5]: inactive

C[C@]12Cc3nonc3C[C@@H]1CC[C@@H]1[C@@H]2CC[C@@]2(C)[C@H]1CC[C@]2(C)O
Potency [1]: inactive | Potency [2]: inactive | Potency [6]: inactive | Potency [5]: inactive | Potency [4]: 26.8 µM (active) | Potency [3]: inactive

C[C@@H]1O[C@@H](O[C@H]2C[C@@H](O)[C@]3(CO)[C@H]4[C@H](O)C[C@]5(C)[C@@H](C6=CC(=O)OC6)CC[C@]5(O)[C@@H]4CC[C@]3(O)C2)[C@H](O)[C@H](O)[C@H]1O
Potency [1]: 231 nM (active) and 266 nM (active) | Potency [9]: 146 nM (active) and 168 nM (active) | Potency [10]: inactive | Potency [3]: inactive

ClC1=C(Cl)C2(Cl)C3C(Cl)C=CC3C1(Cl)C2(Cl)Cl (stereo unspecified)
Potency [1]: inactive | Potency [2]: inactive | Potency [5]: 7.73 µM (active) and 15.4 µM (active)

CCCCCCCCCCCCCC[P+](CCCCCC)(CCCCCC)CCCCCC (tested in a mixture with another compound)
Potency [1]: 17.2 µM (active) | Potency [2]: 17.2 µM (active) | Potency [8]: 24.3 µM (active) | Potency [3]: 17.9 µM (active)

COP(=O)(OC)SCn1c(=O)oc2cc(Cl)cnc21
Potency [1]: 30.6 µM (active) | Potency [10]: inactive | Potency [8]: inactive | Potency [6]: inactive | Potency [5]: 24.3 µM (active) | Potency [4]: 49 µM (active) | Potency [3]: inactive

CC(=O)[O-].[Tl+]
Potency [1]: inactive | Potency [2]: inactive | Potency [8]: inactive | Potency [3]: inactive

O=C(CBr)c1ccc(O)cc1
Potency [1]: inactive | Potency [2]: inactive | Potency [7]: inactive | Potency [6]: inactive | Potency [4]: inactive

O=[N+]([O-])c1cc(C(F)(F)F)c(Cl)c([N+](=O)[O-])c1Cl
Potency [1]: 43.3 µM (active) | Potency [2]: 27.3 µM (active) | Potency [6]: inactive | Potency [4]: 7.76 µM (active) | Potency [3]: 31.8 µM (active)

N#CCCO
Potency [1]: inactive | Potency [2]: inactive | Potency [8]: inactive | Potency [4]: inactive | Potency [3]: inactive

CCC(C)c1cc([N+](=O)[O-])cc([N+](=O)[O-])c1OC(=O)C=C(C)C (stereo unspecified)
Potency [1]: 61.1 µM (active) | Potency [2]: 61.1 µM (active) | Potency [4]: inactive

CN(C)C(=S)[S-].CN(C)C(=S)[S-].[Cu+2]
Potency [1]: 3.73 µM (active) | Potency [2]: 1.49 µM (active) | Potency [8]: 0.938 µM (active) | Potency [4]: 2.67 µM (active) | Potency [3]: 2.45 µM (active)

CCCCCCCCc1ccc(O)cc1
Potency [1]: 69 µM (active) | Potency [9]: inactive | Potency [10]: 48.9 µM (active) | Potency [5]: inactive | Potency [4]: 39.1 µM (active) | Potency [3]: 36 µM (active)

CC[C@H]1C[C@@H]2C[C@H]3c4[nH]c5ccc(OC)cc5c4CCN(C2)[C@@H]13
Potency [1]: inactive | Potency [9]: inactive | Potency [10]: inactive | Potency [7]: 53.5 µM (active) | Potency [6]: inactive

CNC(C)Cc1ccc2c(c1)OCO2 (stereo unspecified)
Potency [1]: inactive | Potency [10]: inactive | Potency [5]: inactive

CCc1cc(C)cc(CC)c1-c1c(OC(=O)C(C)(C)C)n2n(c1=O)CCOCC2
Potency [1]: inactive | Potency [8]: inactive | Potency [7]: 8.63 µM (active) | Potency [6]: inactive | Potency [5]: inactive | Potency [4]: inactive | Potency [3]: inactive

NNC(=O)c1ccccc1
Potency [1]: inactive | Potency [9]: inactive | Potency [10]: 62.8 µM (active) | Potency [8]: inactive | Potency [5]: inactive | Potency [4]: inactive | Potency [3]: inactive

COc1ccc(OC)c(C=O)c1
Potency [1]: inactive | Potency [2]: inactive | Potency [4]: inactive | Potency [3]: inactive
